Source: PubChem BioAssay (National Center for Advancing Translational Sciences (NCATS))
PI5P4K alpha inh: PI5P4K alpha (human) kinase inhibition; P48426; PI5P4Kalpha enzyme, ADP-Glo luminescence, 60 min; active compounds read low; max response, %; actives 1.2% (n = 330,000); AID 652105; active = max response of -50% or lower; inconclusive = between -30% and -50%; inactive = -30% or higher; also: value at the top dose of about 77 µM; % is scaled to controls: 0 for no effect and ±100 for the full control effect
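ADP-Glo luminescence end-point after a 60 min room-temperature kinase reaction. PI5P4Kalpha and substrate in HEPES pH 7.4 buffer with EGTA, 0.1% CHAPS and 5% DMSO; ATP at 5 microM final.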
WRN helicase inh: WRN helicase (human) inhibition; Q14191; WRN helicase unwinding, fluorescent forked duplex, kinetic; Potency, µM (titrated, usually from 114 µM), without a hit: at the top dose activity change, negative = inhibition, actives largely listed as inhibitors; actives 0.46% (n = 360,000); also: potency is read from the fitted curve at half-maximal effect; % is scaled to controls: 0 for no effect and ±100 for the full control effect; nearly all actives have a fitted effect of over 55% in size
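Fluorescence dequenching readout, ex 525 nm/em 598 nm, kinetic mode: forked duplex DNA (100 nM final) with adjacent fluorophore and quencher unwound by WRN (20 nM final) with 2 mM ATP. Compound preincubation 15 min, room temperature.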
Pin1 inh: human Pin1 inhibition; Potency, µM (series often up to 115 µM), for inactives: at the highest dose activity, negative = inhibition, most hits filed as inhibitors; Pin1 FP peptide displacement, HiFluor488, 10 min; actives 0.009% (n = 390,000); AID 504891; active = well fitted inhibition curve with a large enough effect in the polarisation, with a control signal flat, not every such curve was filed as active; inconclusive = small, poorly fitted or top-dose-only effect, or effect the other way, or a change in a side signal; inactive = no such curve, though single readings can be large or run the other way; the % refers to the polarisation; also: potency is read from the fitted curve at half-maximal effect; % is scaled to controls: 0 for no effect and ±100 for the full control effect
Target sequence (Q13526 whole entry, looked up): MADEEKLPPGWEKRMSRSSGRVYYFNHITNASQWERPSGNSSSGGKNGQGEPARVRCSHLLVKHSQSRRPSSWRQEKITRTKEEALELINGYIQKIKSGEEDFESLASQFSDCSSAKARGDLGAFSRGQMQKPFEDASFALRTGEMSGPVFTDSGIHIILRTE
Glioma ERSR ind: induces the endoplasmic reticulum stress response in human glioma cells | U87-MG GRP78 promoter luciferase reporter, 16 h | Potency, µM, for inactives: at the highest dose activation, most hits filed as activators | actives 0.02% (n = 420,000); also: potency is read from the fitted curve at half-maximal effect; series mostly up to about 76 µM; % of control where 0% means no effect; nearly all actives have a fitted effect of over 35% in size
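Stably transfected U87-MG human glioma cells carrying a GRP78-based luminescent sensor were seeded at 1000 cells/well, pin-dosed with compounds and incubated 16 h. Luciferase reagent was then added, and end-point luminescence was read after 10 min at room temperature.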
FEN1 inh: human FEN1 inhibition | Potency, µM (highest dose often 114 µM), inactives show at the highest dose activity change, negative = inhibition, hits mostly inhibitors | P39748 | actives 0.35% (n = 390,000) | Recombinant FEN1 flap cleavage, fluorescence, 15 min; also: potency is read from the fitted curve at half-maximal effect; % is scaled to controls: 0 for no effect and ±100 for the full control effect; nearly all actives have a fitted effect of over 65% in size
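FEN1 at 10 nM preincubated with compounds 15 min at room temperature, then flap DNA substrate added at 50 nM final. Signal read at 0 and 15 min; concentration-response fitted with four-parameter Hill equation.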
Tb PGK inh: blocks T. brucei phosphoglycerate kinase; actives 0.043% (n = 380,000); Potency, µM (series often up to 57.5 µM), inactives show top-dose activity change, negative = inhibition, actives largely listed as inhibitors; PGK/GAPDH coupled, Kinase-Glo luminescence, 60 min; AID 602233; also: potency is read from the fitted curve at half-maximal effect; % is scaled to controls: 0 for no effect and ±100 for the full control effect; nearly all actives have a fitted effect of over 60% in size
Target sequence (P07378 whole entry, looked up): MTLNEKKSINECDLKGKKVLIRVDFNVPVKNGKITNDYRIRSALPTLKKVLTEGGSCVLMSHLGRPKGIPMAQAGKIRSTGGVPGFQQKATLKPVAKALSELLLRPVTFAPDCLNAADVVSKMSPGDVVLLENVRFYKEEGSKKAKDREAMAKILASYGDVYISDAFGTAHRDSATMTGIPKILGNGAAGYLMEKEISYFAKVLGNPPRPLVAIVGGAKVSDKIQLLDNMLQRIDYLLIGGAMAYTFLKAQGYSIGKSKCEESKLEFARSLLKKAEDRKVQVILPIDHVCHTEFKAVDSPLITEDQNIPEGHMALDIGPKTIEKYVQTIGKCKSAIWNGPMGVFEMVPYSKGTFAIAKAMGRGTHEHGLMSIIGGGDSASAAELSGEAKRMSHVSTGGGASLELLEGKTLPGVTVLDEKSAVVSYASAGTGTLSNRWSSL
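Luminescent ATP detection (Kinase-Glo Plus) follows a 60-minute room-temperature incubation, with wells lacking PGK as controls. Buffer: 100 mM TEA (pH 7.6), 5 mM MgCl2, 0.01% Tween-20. Coupling enzyme GAPDH (100 nM final) supplies unstable 1,3-BPG in-well.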
ADP-Glo interf: interferes with ADP-Glo detection without enzyme present; shares compounds with PI5P4K alpha inh; ADP-Glo detection counter-screen, luciferase luminescence, no enzyme; Potency, µM (top dose mostly 76.9 µM), for the others: at the highest dose activity change, negative = inhibition, hits mostly inhibitors; 1,100 tested, under 10 active; AID 743285
Starred values were filed as active, the others as inactive; i = inactive; ? = inconclusive; . = no result given; [ ] = remark or other dose. Rows were chosen to be rich in hits. Some 1.3% of all compounds tested hit in one or more screens of this group. Unless noted, calls follow the shape of the dose curve; as a rule, active = well fitted curve in the direction sought with a large enough effect; inconclusive = small, poorly fitted or top-dose-only effect, or another doubt; inactive = no such curve, though single readings can be large; an effect the other way counts as inactive or inconclusive.

SMILES | PI5P4K alpha inh | WRN helicase inh | Pin1 inh | Glioma ERSR ind | FEN1 inh | Tb PGK inh | ADP-Glo interf
CC(C)CC(NC(=O)CNC(=O)C(Cc1ccc(O)cc1)NC(=O)C(CO)NC(=O)C(Cc1c[nH]c2ccccc12)NC(=O)C(Cc1cnc[nH]1)NC(=O)C1CCC(=O)N1)C(=O)NC(CCCN=C(N)N)C(=O)N1CCCC1C(=O)NCC(N)=O (stereo not given) | . | . | . | -4% | . | . | .
Cc1ccc(S(=O)(=O)N2CCN(C(=O)c3cccc(-n4cccc4)c3)CC2)cc1 | -52* | ? | 21% | -2% | -3% | -15% | -10%
N#CC1=C2SCN(c3ccccc3)CN2C(=O)CC1c1ccccc1Cl (stereo not given) | -82* | -1% | -6% | -3% | ? | 2% | -9%
COc1ccc2c(c1)CCc1cnc(-n3ncc(C(=O)NCCCc4ccncc4)c3C)nc1-2 | . | . | . | -2% | . | . | .
CC(C)(C)n1ncc2c(=O)n(Cc3ccc(Cl)c(SC(F)(F)F)c3)cnc21 | . | . | . | -3% | -3% | . | .
CC(=O)Nc1ccccc1-c1nc(CNC(=O)c2ccc(C)cc2)c(C)o1 | . | . | . | 0% | . | . | .
O=c1oc(-c2ccccc2)nc2sc3c(c12)CCC3 | -54* | -16%[11.6 µM] | ? | 4% | 4% | -17% | -2%
CCCn1c(SCC(=O)N2c3ccccc3Sc3ccccc32)nc2c1c(=O)n(C)c(=O)n2C | -3 | 0% | -4% | -4% | 9% | i | -9%
c1ccc(-c2cc3nc(NCC4CC4)nc(NCC4CCCCC4)c3s2)cc1 | . | 2% | . | -14% | . | . | 5%
C=CCn1c(SC(F)F)nc2scc(-c3ccco3)c2c1=O | 11 | -18% | -3% | -5% | -17% | -2% | .
O=C(NCc1ccco1)C1Cc2c(-c3cccc(F)c3)ccnc2O1 (stereo not given) | -65* | -3% | . | -4% | . | . | -4%
Cc1cc2oc(=O)cc(CN(C)Cc3ccccc3F)c2cc1Cl | 12 | -4% | 6% | 6% | 5% | -7% | .
O=C(Nc1cccc(S(=O)(=O)N2CCOCC2)c1)c1c2c(nc3ccccc13)CCC2 | -64* | -15%[57.1 µM] | ? | -2% | -5% | -15% | -2%
Cc1c(OCC(F)(F)F)ccnc1CS(=O)c1nc2ccccc2[nH]1 (stereo not given) | -67* | -1% | 0% | 0% | -5% | -8% | -4%
O=[N+]([O-])c1ccc(N2CCCCC2)nc1N1CCCCC1 | 5 | 1% | -2% | -2% | 12% | -19% | .
CC(C)(C)OC(=O)NCc1nnc(-c2cc3ccccc3[nH]2)s1 | . | . | 2% | . | . | . | .
Cc1ccccc1C1(CC(=O)N2CCOCC2)CC(=O)N(Cc2cccnc2)C1=O (stereo not given) | . | . | . | -4% | . | . | .
Cc1cc(O)ccc1Nc1cc(-c2cccc(N(C)C)c2)ncn1 | . | 5% | . | 7% | . | . | -6%
CCN(C(=O)COC(=O)c1cccnc1SC)C1CCCCC1 | 19 | 2% | -9% | -7% | -3% | -10% | .
Cc1cc2c(s1)c1cnn(Cc3ccc(S(C)(=O)=O)cc3)c(=O)c1n2C | . | . | 9% | . | . | . | .
Cc1cc2nc(NC(=O)C3(C)CCN3C(=O)C(C)C)[nH]c2cc1C (stereo not given) | ? | -6% | . | 0% | . | . | -13%
O=[N+]([O-])c1ccccc1-c1ccc(/C=N/n2cnnc2)o1 | . | 9% | 1% | -3% | -15% | -6% | .
CS(=O)(=O)Nc1ccc(C2=NN(C(=O)c3ccco3)C(c3ccccc3)C2)cc1 (stereo not given) | -51* | -9% | 2% | 0% | 6% | 3% | 3%
Nc1[nH]c(=S)[nH]c(=O)c1N | . | . | . | -3% | 8% | . | .
CC1CCCCN1C(=O)Cn1cnc2cc([N+](=O)[O-])ccc2c1=O (stereo not given) | -69* | ? | -9% | 0% | -6% | 8% | -3%
SMILES | PI5P4K alpha inh | WRN helicase inh | Pin1 inh | Glioma ERSR ind | FEN1 inh | Tb PGK inh | ADP-Glo interf
O=c1cc(CN2CCN(S(=O)(=O)c3cccc(Cl)c3)CC2)c2ccc(O)cc2o1 | -74* | -3%[11.6 µM] | ? | -6% | 1% | -5% | -6%
COc1ccc(OC)c(/C=C2\S/C(=N/NC(=O)c3ccc4ccccc4c3)NC2=O)c1 | ? | ? | ? | -4% | ? | -22% | .
O=S(=O)(Nc1ccc(Cl)cc1)c1ccc(N2CCOCC2)c(NC(=S)NCCN2CCOCC2)c1 | -83* | ? | -6% | -4% | -18% | -1% | -8%
COCC(=O)Nc1cc(C(=O)N2CCSCC2)cc2nc(-c3ccccc3)n(C)c12 | . | . | . | -6% | . | . | .
OC[C@H]1O[C@@H](n2cnc3c2NC=NC[C@H]3O)C[C@@H]1O | . | . | . | -5% | . | . | .
Cc1onc(-c2ccccc2)c1C(=O)NCCN1Cc2ccccc2OC(c2ccsc2)C1 (stereo not given) | . | . | . | -4% | . | . | .
Cc1cc(C(=O)COC(=O)c2ccncc2)c(C)n1Cc1ccco1 | 1 | -7% | 0% | 7% | 1% | -6% | .
CC(C)Cc1nc2cc(NS(=O)(=O)N(C)C)cc(C(=O)N3CC4(C)CC3CC(C)(C)C4)c2n1C (stereo not given) | . | . | . | -3% | . | . | .
CCc1c(C)nc(Nc2nc(C)c3ccc(OC)cc3n2)[nH]c1=O | . | -5% | -5% | 4% | 6% | i | .
Cc1nc(NC(=O)c2ccccc2)sc1-c1cc(C(=O)N2CCOCC2)nn1Cc1ccccc1 | -55* | 6% | . | 0% | . | -16% | -2%
O=C(c1cccnc1)C1CCCN(Cc2ccc3c(c2)CN(C(=O)c2cccs2)CCO3)C1 (stereo not given) | . | . | . | -2% | . | . | .
C[C@H]1[C@@H](O)[C@@H](C)\C=C/C=C\C=C/C=C\C=C/C=C\C=C/[C@@H](O[C@H]2O[C@@H](C)[C@@H](O)[C@@H](N)[C@@H]2O)C[C@@H]2O[C@](O)(C[C@@H](O)C[C@@H](O)[C@@H](O)CC[C@@H](O)C[C@@H](O)CC(=O)O[C@H]1C)C[C@@H](O)[C@H]2C(=O)O (stereo in doubt) | . | . | . | -5% | . | . | .
O=C(Cn1cncn1)NCc1ccccc1Br | -62* | 22% | 0% | -3% | -6% | -1% | -2%
O=C(NC1CCCC1)c1cn(C2CCCN(Cc3ccc4c(c3)OCCO4)C2)nn1 (stereo not given) | . | . | . | -5% | . | . | .
Cc1ccc(Nc2nc(-c3sc(N)nc3C)cs2)cc1 | -54* | -8% | 30% | 6% | 1% | 5% | -3%
Cc1csc(NC(=O)CSc2nc3sc(C)c(C)c3c(=O)[nH]2)n1 | -57* | -18% | 68% | 3% | -11% | -7% | -1%
NS(=O)(=O)c1ccc(NC(=O)C2Cc3ccccc3CN2C(=O)c2ccco2)cc1 (stereo not given) | -87* | ? | -6% | 1% | -9% | -22% | 3%
O=C1CCC2=C1C1(CCCC1)N=C(Nc1nc3ccccc3o1)N2 | . | . | 1% | . | . | . | .
